# ± gives the standard deviation of the averaged measurements.
# Columns and labels:
# Details in all cases: concentration: 10 µM; 24 h
# [1] = tested on: HCC1569; test: cell number relative to DMSO (% of DMSO); higher = more cells (less growth inhibition / toxicity)
# Procedure, shortened: (§1)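 For HCC1569 and TDF cells, compounds at 10 µM were applied for 24 h at 37 °C in triplicate in 384-well plates. Cells were fixed in 3.7% formaldehyde, stained for H1.0 and with DAPI, and imaged at ×10 over six fields per well. The endpoint, H1.0 nuclear intensity or cell number, is shown as percent of the plate control using the median of replicates. Positional effects were smoothed for HCC1569 only.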
# [2] = tested on: TDF; test: as above
# Procedure, shortened: as §1
# [3] = tested on: TDF; test: H1.0 immunofluorescence intensity relative to DMSO (% of DMSO); higher = stronger H1.0 induction, active = 120 or more
# Procedure, shortened: as §1
# [4] = tested on: HCC1569; test: H1.0 immunofluorescence intensity relative to DMSO (% of DMSO); higher = stronger H1.0 induction, active = 140 or more
# Procedure, shortened: as §1
# 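Throughout, for H1.0 immunofluorescence intensity relative to DMSO: TDF is a line of transformed human dermal fibroblasts of mesenchymal origin.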
# 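Throughout, for cell number relative to DMSO: TDF denotes transformed human dermal fibroblasts of mesenchymal origin.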
SMILES,cell number [1],cell number [2],H1.0 immunofluorescence intensity [3],H1.0 immunofluorescence intensity [4]
CCOc1nc(NC(=O)Cc2cc(OC)ccc2OC)cc(N)c1C#N [JNK Inhibitor VIII],97.9,104,92.7 (inactive),120 (inactive)
C[C@H](c1ccc(F)cc1CCCC(=O)O)N(c1cc(F)ccc1F)S(=O)(=O)c1ccc(Cl)cc1,99.7,90.2,94.6 (inactive),111 (inactive)
O=C(NCCCN1CCOCC1)c1cnn2c(-c3ccccc3)cc(-c3ccccc3)nc12,95.3,84.3,97.2 (inactive),119 (inactive)
COc1ccc2c(c1OC)C(=O)OC2C1c2c(cc3c(c2OC)OCO3)CCN1C (racemic),98.6,96.2,105 (inactive),94.1 (inactive)
COc1ccc(CCN(C)CCc2ccc(OC)c(OC)c2)cc1OC.Cl [YS-035 hydrochloride],99.4,108,96.6 (inactive),98.3 (inactive)
O=P(O)(O)C(O)(Cn1ccnc1)P(=O)(O)O [Zoledronic acid],99,89,94 (inactive),100 (inactive)
CCCCCC=CCC=CC=CC=CC(SCC(NC(C)=O)C(=O)O)C(O)CCCC(=O)O (stereo not given) [N-Acetyl-leukotriene E4],103,102,92 (inactive),100 (inactive)
Brc1c(NC2=NCCN2)ccc2nccnc12,103,102,90.2 (inactive),96.8 (inactive)
O=C(C1CCCCC1)N1CC(=O)N2CCc3ccccc3C2C1 (stereo not given) [Praziquantel],101 ± 4.6,103 ± 5.6,94.8 (inactive),106 (inactive)
CCC=CCC=CCC=CCCCCCCCCCCCC(=O)O [Docosatrienoic acid],101 ± 2.4,97.7 ± 10,100 (inactive),102 (inactive)
COc1ccc(S(=O)(=O)Nc2cc(Cl)cc(Cl)c2OC)cc1N1CCNCC1.Cl,100,100,93.4 (inactive),99.9 (inactive)
CCCCCCCCC(=O)NCc1cc(OC)c(O)cc1I [N-(4-hydroxy-2-iodo-5-methoxybenzyl)nonanamide],96.2,98.9,93.2 (inactive),116 (inactive)
NC(=O)c1ccc(-c2nc(-c3ccc4c(c3)OCCO4)c(-c3ccccn3)[nH]2)cc1,97.4,108,94.2 (inactive),122 (inactive)
O=C(O)CCCC=CCC1C(O)CC(F)C1C=CC(O)C1Cc2ccccc2C1 (stereo not given),103,103,91.9 (inactive),97.3 (inactive)
CC1CCC2C(C)(CO)C(O)CCC2(C)C12CCC(CO)(CCO)O2 (stereo not given) [Lagochiline],98.2,99.8,97 (inactive),100 (inactive)
NS(=O)(=O)c1cc(C2(O)NC(=O)c3ccccc32)ccc1Cl (stereo not given),101,98.1,96.1 (inactive),104 (inactive)
CCCCCCCC/C=C\CCCCCCCC(N)=O [(9Z)-9-octadecenamide],102,102,102 (inactive),98.7 (inactive)
CC(C(=O)O)c1ccc2c(c1)Cc1cccnc1O2 (stereo not given) [Pranoprofen],98.6,94.7,103 (inactive),102 (inactive)
NCCCCCC(=O)O [6-Aminohexanoic acid],101,116,106 (inactive),102 (inactive)
N#CC(=Cc1ccc(O)c(O)c1)C(=O)NCCCc1ccccc1 [Tyrphostin AG 555],79.8,90.7,88.6 (inactive),107 (inactive)
CCCCCCCCC1OC1CCCCCCCC(=O)O (stereo not given) [Epoxy-oleic acid],97.7,99.9,96.8 (inactive),99.1 (inactive)
O=c1[nH]c2ccccc2n1CCCN1CCN(C(c2ccccc2)c2ccccc2)CC1 [Oxatomide],98.3 ± 2.3,105 ± 7.4,90.8 (inactive),101 (inactive)
Cl.NCCNC(=O)c1ccc(Cl)cc1 [Ro 16-6491 hydrochloride],100,102,94.8 (inactive),107 (inactive)
COc1ccc2[nH]cc(CCNC(C)=O)c2c1 [Melatonin],101 ± 3.5,99.5 ± 3,93.4 (inactive),93.4 (inactive)
Cc1coc2c1C(=O)C(=O)c1c-2ccc2c1CCCC2(C)C [Tanshinone IIA],85.3 ± 2.9,45.7 ± 6,113 (inactive),114 (inactive)

# From the supplement of paper PMC7156485
